Potency and outcome data for 14 compounds are collected here from PubChem BioAssay (Tox21).

Results filed as inconclusive are left out. Calls of active or inactive are those of the source. The call rests on the fitted dose curve; in most records, active means well fitted curve in the direction sought with a large enough effect in the repeat runs; inconclusive means weak or mixed curves; inactive means no such curve, though single readings can be large; an effect the other way counts as inactive or inconclusive.

Assay [1] in a line: A CellTox Green Cytotoxicity Assay to monitor cytotoxicity in HepG2 cells - 8 hour (AID 1224890). Further: nearly all actives have a fitted effect of over 45% in size. The conditions noted are these: CellTox Green fluorescence; series mostly up to 76.8 µM. In short, it runs like this:
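Real-time cytotoxicity: fluorescence of a cell-impermeant cyanine dye binding DNA of dead HepG2 cells, measured repeatedly (0–40 h) during compound exposure at 37 C. Cells seeded 600/well with reagent, dosed after 5 h.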

Assay [2] can be described thus: qHTS assay to identify small molecule antagonists of the estrogen receptor alpha (ER-alpha) signaling pathway using the BG1 cell line in the presence of 0.1 nM 17-beta-estradiol - cell viability counter screen (AID 1259241). Further: nearly all actives have a fitted effect of over 40% in size. Particulars: VM7Luc4E2 (BG1) viability, CellTiter-Fluor protease, 22 h, 0.1 nM estradiol agonist added; series mostly up to 92.4 µM. In short, it runs like this: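 VM7Luc4E2 cells (endogenous ER-alpha, 4×ERE-luciferase), hormone-starved 5 days in charcoal-stripped FBS, were treated with compounds plus 0.1 nM 17beta-estradiol for 22 hr at 37C; viability read in same wells as CellTiter-Fluor live-cell protease fluorescence.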
(In general: In qHTS, concentration-response curves come from the screen itself.)

Assay [3] can be described thus: qHTS assay to identify small molecule antagonists of the androgen receptor (AR) signaling pathway using the MDA cell line in the presence of 0.5 nM R1881 - cell viability counter screen (AID 1259242). Further: nearly all actives have a fitted effect of over 45% in size. The conditions noted are these: MDA-kb2 viability, CellTiter-Fluor protease fluorescence, 16 h; series mostly up to 92.4 µM. In outline:
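Live-cell protease activity was measured by CellTiter-Fluor fluorescence after 30 min. Before that, MDA-kb2 MMTV-luciferase cells had 16 hr at 37C without CO2, exposed to test compounds and 0.5 nM R1881 final.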

Assay [4] addresses Estrogen receptor (Homo sapiens) (UniProt P03372). Nature of the assay: qHTS assay to identify small molecule antagonists of the estrogen receptor alpha (ER-alpha) signaling pathway using the BG1 cell line in the presence of 0.1 nM 17-beta-estradiol (AID 1259244). Further: nearly all actives have a fitted effect of over 50% in size. The conditions noted are these: VM7Luc4E2 (BG1) ERE-luciferase, antagonist mode, 0.1 nM E2, 22 h; series mostly up to 92.4 µM. In outline:
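Luciferase luminescence (ONE-Glo, 30 min at room temperature) was read after 22 hr at 37C exposure to compounds plus 17beta-estradiol at 0.1 nM final. Cells were VM7Luc4E2 with endogenous ER-alpha and an ERE-driven luciferase, pre-cultured 5 days in hormone-depleted medium.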

Assay [5] in a line: qHTS assay to identify small molecule HDAC inhibitors (AID 1259364). Further: nearly all actives have a fitted effect of over 45% in size. Further: potency means the concentration at half of the fitted maximal effect. Particulars: HCT-116 HDAC-Glo I/II luminescence, 2 h; series mostly up to 92.4 µM. In outline: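 Luminescence read after 30 min room-temperature HDAC-Glo incubation measures cellular class I/II HDAC activity. Compounds were applied for 2 hr at 37 C to HCT-116 wild-type cells seeded the day before.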
Assay [6] in a line: qHTS assay to identify small molecule HDAC inhibitors - cell viability counter screen (AID 1259365). Further: nearly all actives have a fitted effect of over 50% in size. Particulars: HCT-116 viability, CellTiter-Glo ATP luminescence, 2 h; series mostly up to 92.4 µM. In short, it runs like this:
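Wild-type HCT-116 cells were seeded at 1,500 per well, incubated overnight at 37 C, then exposed to compounds in DMSO for 2hr. Viability was read by CellTiter-Glo luminescence after 30min at room temperature.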

A short description of assay [7]: qHTS assay to identify small molecule agonists of the sonic hedgehog signaling (Shh) pathway - cell viability counter screen (AID 1259366). Further: nearly all actives have a fitted effect of over 50% in size. Particulars: NIH/3T3 Gli1-Luc viability, CellTiter-Fluor, 24 h; series mostly up to 92.4 µM. In short, it runs like this:
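NIH/3T3-derived 3T3 Gli1-Luc cells (stable Gli1-responsive firefly luciferase reporter) were seeded, rested 4 hr at 37 C/5% CO2, then exposed to compounds in DMSO for 24 hr; viability was read by CellTiter-Fluor fluorescence in the same wells.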

A short description of assay [8]: qHTS assay to identify small molecule antagonists of the sonic hedgehog signaling (Shh) pathway - cell viability counter screen (AID 1259367). Further: nearly all actives have a fitted effect of over 55% in size. The conditions noted are these: NIH/3T3 Gli1-Luc viability, CellTiter-Fluor, 24 h; series mostly up to 92.4 µM. In short, it runs like this:
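Conditioned medium drove Shh signaling in 3T3 Gli1-Luc cells exposed to compounds at 37C and 5% CO2. Viability was determined from CellTiter-Fluor fluorescence, with reagent incubated 1 hr after 23 hr of treatment.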

Estrogen receptor (Homo sapiens), sequence (P03372 whole entry, looked up): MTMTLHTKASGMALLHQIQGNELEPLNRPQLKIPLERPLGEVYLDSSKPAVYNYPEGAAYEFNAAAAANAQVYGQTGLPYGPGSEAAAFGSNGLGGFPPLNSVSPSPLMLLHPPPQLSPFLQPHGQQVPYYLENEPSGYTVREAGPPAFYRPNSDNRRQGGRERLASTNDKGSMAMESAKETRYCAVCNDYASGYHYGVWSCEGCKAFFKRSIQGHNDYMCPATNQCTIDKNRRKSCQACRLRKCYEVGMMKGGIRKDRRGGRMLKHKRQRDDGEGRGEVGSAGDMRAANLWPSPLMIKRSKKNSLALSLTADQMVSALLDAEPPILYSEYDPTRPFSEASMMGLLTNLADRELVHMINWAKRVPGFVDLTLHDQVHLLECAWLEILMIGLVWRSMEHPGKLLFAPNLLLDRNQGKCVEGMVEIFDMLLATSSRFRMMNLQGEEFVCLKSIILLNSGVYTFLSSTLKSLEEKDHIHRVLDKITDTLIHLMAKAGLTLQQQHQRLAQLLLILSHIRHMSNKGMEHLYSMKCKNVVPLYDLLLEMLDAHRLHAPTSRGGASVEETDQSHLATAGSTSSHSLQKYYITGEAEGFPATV

On to `CCCCCCC(CCCCCCCCCCC(=O)OCC(COC(C)=O)OC(C)=O)OC(C)=O` (stereo not drawn), for which the Potency entry in assay [1], in assay [5] and in assay [7] was “inactive” in each case. Besides, the outcome in assay [2], in assay [3], in assay [4], in assay [6] and in assay [8] was inactive.

For `CC(C)(C)CC(C)(C)N`, the Potency entry in assay [1], in assay [5] and in assay [7] was “inactive” each time. Further, the outcome in assay [2], in assay [3], in assay [4], in assay [6] and in assay [8] was inactive.

With `O=C1OC(=O)c2cc([N+](=O)[O-])ccc21`, the Potency result in assay [1], in assay [5] and in assay [7] was “inactive” throughout. Further, the outcome in assay [2], in assay [3], in assay [4], in assay [6] and in assay [8] was inactive.

`CC(C)(O)C(=O)c1ccc(OCCO)cc1`: the Potency result in assay [1], in assay [5] and in assay [7] was “inactive” each time. Moreover, the outcome in assay [2], in assay [3], in assay [4], in assay [6] and in assay [8] was inactive.

In the case of `CC(C)CCOC(=O)CC(C)C`, the Potency result in assay [1], in assay [5] and in assay [7] was “inactive” in each case. The outcome in assay [2], in assay [3], in assay [4], in assay [6] and in assay [8] was inactive.

For the compound `COC(=O)CCCC(=O)O`, the Potency entry in assay [1], in assay [5] and in assay [7] was “inactive” each time. Besides, the outcome in assay [2], in assay [3], in assay [4], in assay [6] and in assay [8] was inactive.

Take `C=C(C)C(=O)NCCC[N+](C)(C)C`: the Potency result in assay [1], in assay [5] and in assay [7] was “inactive” in each case. The outcome in assay [2], in assay [3], in assay [4], in assay [6] and in assay [8] was inactive.

For `Cc1ccccc1C(=O)O`, the Potency entry in assay [1] and in assay [7] was “inactive” throughout. Moreover, the outcome in assay [2], in assay [3] and in assay [6] was inactive. For the same compound, the Potency in assay [5] was 30.1 µM (active).

In the case of `CC(C)(O)c1ccccc1`, the Potency entry in assay [1] and in assay [5] was “inactive” throughout. Further, the result in assay [2], in assay [3], in assay [4], in assay [6] and in assay [8] was inactive.

Turning to `Oc1ccc2c(c1)OC[C@@H](N1CCC(O)(c3ccc(F)cc3)CC1)[C@H]2O`, the Potency result in assay [1] was “inactive”. The result in assay [2], in assay [3], in assay [4], in assay [6] and in assay [8] was inactive. The Potency in assay [5] is 2.37 µM (active).

`Cc1ccccc1Br`: the Potency result in assay [1], in assay [5] and in assay [7] was “inactive” in each case. The result in assay [2], in assay [3] and in assay [6] was inactive.

As to `O=Cc1ccccc1[N+](=O)[O-]`, the Potency entry in assay [1] and in assay [5] was “inactive” each time. Moreover, the outcome in assay [2], in assay [3], in assay [4], in assay [6] and in assay [8] was inactive.

In the case of `C/C=C1\C(=O)C[C@H]2[C@@H]3CCC4=CC(=O)CC[C@]4(C)[C@H]3CC[C@]12C`, the Potency result in assay [1] and in assay [5] was “inactive” each time. Moreover, the result in assay [2], in assay [3], in assay [4], in assay [6] and in assay [8] was inactive.

Take `COc1ccc(COC=O)cc1`: the Potency entry in assay [1] and in assay [5] was “inactive” each time. In addition, the result in assay [2], in assay [3], in assay [4], in assay [6] and in assay [8] was inactive.
